About 83,000 compounds went through this panel and 20% of them were active in at least one assay; those are over-represented in the sample as a whole.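 Step 1: grow cells in 96-well plates. Step 2: add test compound at a single concentration. Step 3: incubate 48 h. Step 4: record percent growth.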 Active and inactive are the calls of the source. The calls were made as follows: active = growth percent below 10; inactive = the rest.
Legend:
Assay in all cases: NCI-60 one-dose screen, 48 h (100 = growth as untreated, 0 = no growth, -100 = all killed)
Conditions in all cases: 10 µM unless noted
[1] = tested on: NCI-H23 lung
[2] = tested on: NCI-H226 lung
[3] = tested on: NCI-H322M lung
[4] = tested on: HOP-62 NSCLC
[5] = tested on: NCI-H460 lung
[6] = tested on: HOP-92 NSCLC
[7] = tested on: NCI-H522 lung
[8] = tested on: A549/ATCC NSCLC
[9] = tested on: 786-0 renal
[10] = tested on: COLO 205 colon
[11] = tested on: DU-145 prostate
[12] = tested on: K-562 leukemia
[13] = tested on: MALME-3M melanoma
[14] = tested on: MDA-MB-231 breast
[15] = tested on: RXF 393 renal
[16] = tested on: SF-268 CNS
[17] = tested on: SF-295 CNS
[18] = tested on: SF-539 CNS
[19] = tested on: UACC-257 melanoma
[20] = tested on: M14 melanoma

Measured: growth

O=[N+]([O-])c1ccc(Nc2nc(NCCN3CCOCC3)ncc2[N+](=O)[O-])cc1
inactive: [1] 89.9% | [2] 92% | [3] 85% | [4] 96% | [5] 94.4% | [6] 89.9% | [7] 72.6% | [8] 98.9% | [9] 92.6% | [10] 97.1% | [11] 92.5% | [12] 103% | [13] 91% | [14] 95.8% | [15] 63% | [16] 93.8% | [17] 98.6% | [18] 93.9% | [19] 109% | [20] 95%

Nc1nc2ncc(CCNc3ccc(C(=O)O)cc3)nc2c(=O)[nH]1
inactive: [1] 108% | [2] 100% | [3] 125% | [4] 113% | [5] 114% | [6] 97.8% | [7] 100% | [8] 105% | [9] 104% | [10] 105% | [11] 128% | [12] 115% | [13] 137% | [14] 107% | [15] 112% | [16] 120% | [17] 110% | [18] 101% | [19] 104%

O=C1Nc2ccc(Br)cc2C12Oc1ccccc1C1CC(c3ccc(F)cc3)=NN12 (centres undefined)
inactive: [1] 89% | [2] 83.1% | [3] 96.3% | [4] 104% | [5] 98.5% | [6] 109% | [7] 81% | [8] 91% | [9] 105% | [10] 109% | [11] 100% | [12] 84.7% | [13] 103% | [14] 105% | [15] 102% | [16] 85.5% | [17] 97.9% | [18] 91.9% | [19] 104%

O=C(O)c1c(=O)cccc2ssc12
inactive: [3] 62.1% | [19] 54.1%
active: [1] 0.447% | [2] -14.8% | [4] -45.5% | [5] 1.81% | [6] -0.323% | [7] -0.415% | [8] -51% | [9] -10.1% | [10] -45.7% | [11] -64.5% | [12] 4.02% | [13] -58.3% | [14] -57.3% | [15] -66.8% | [16] -38.6% | [17] -6.02% | [18] -18.6%

O=C(Nc1ccccc1Cl)c1ccc(NC2=C(Cl)C(=O)N(C3CCCCC3)C2=O)cc1
active: [1] -24.1% [30 µM] | [6] -16.8% [30 µM] | [15] -12.1% [30 µM]
inactive: [2] 97.1% [30 µM] | [3] 16.2% [30 µM] | [4] 88.4% [30 µM] | [5] 32.8% [30 µM] | [7] 70.3% [30 µM] | [8] 94% [30 µM] | [9] 69.9% [30 µM] | [10] 66.6% [30 µM] | [11] 28.8% [30 µM] | [12] 25.3% [30 µM] | [13] 80.6% [30 µM] | [14] 85.4% [30 µM] | [16] 60.5% [30 µM] | [17] 21.6% [30 µM] | [18] 82% [30 µM] | [19] 54.9% [30 µM]

C#Cc1cccc(NC(=O)c2ccccc2NC(=O)C=C)c1
inactive: [1] 97.1% [8.25 µM] | [2] 97.6% [8.25 µM] | [3] 101% [8.25 µM] | [4] 92.9% [8.25 µM] | [5] 103% [8.25 µM] | [6] 92.8% [8.25 µM] | [7] 80.5% [8.25 µM] | [8] 98.1% [8.25 µM] | [9] 89.9% [8.25 µM] | [10] 109% [8.25 µM] | [11] 95.6% [8.25 µM] | [12] 98.8% [8.25 µM] | [13] 102% [8.25 µM] | [14] 102% [8.25 µM] | [15] 120% [8.25 µM] | [16] 95.6% [8.25 µM] | [17] 105% [8.25 µM] | [18] 92% [8.25 µM] | [19] 104% [8.25 µM]

O=C1CSC(=S)N1CCc1ccc(O)cc1
inactive: [1] 95% | [2] 108% | [3] 98.1% | [4] 85.2% | [5] 99% | [6] 66.9% | [7] 46.8% | [8] 96.7% | [9] 40% | [10] 106% | [11] 33.5% | [12] 58.2% | [13] 85.3% | [14] 91.3% | [15] 95.9% | [16] 86.2% | [17] 97.5% | [18] 85.2% | [19] 92%

CCc1nnc(CNc2ccc(Cl)cc2)o1
inactive: [1] 105% | [2] 93.2% | [3] 92% | [4] 111% | [5] 100% | [6] 102% | [7] 89.9% | [8] 94.4% | [9] 97.4% | [10] 106% | [11] 108% | [12] 86.3% | [13] 95.6% | [14] 94.4% | [15] 113% | [16] 96.4% | [17] 102% | [18] 97% | [19] 103% | [20] 95.1%

N#Cc1c(-c2ccc(Cl)cc2)nc(NN=Cc2ccco2)nc1N1CCOCC1
inactive: [1] 70.8% | [2] 70.8% | [3] 69.4% | [4] 66.4% | [5] 68.2% | [6] 40.6% | [7] 62.3% | [8] 78.9% | [9] 74% | [10] 75.2% | [11] 85.4% | [12] 104% | [13] 42.4% | [14] 74.5% | [15] 52.2% | [16] 74.5% | [17] 73.8% | [18] 75.3% | [19] 87.9% | [20] 71.4%

COc1ccc(/C=C/C(=O)c2ccc(O)c(CN3CCN(c4cc5c(cc4F)c(=O)c(C(=O)O)cn5C4CC4)CC3)c2)cc1
inactive: [1] 37.7% | [2] 52.2% | [3] 22.6% | [4] 19.5% | [5] 51.4% | [6] 10.1% | [7] 16.9% | [8] 22.3% | [9] 27.8% | [10] 102% | [11] 27.8% | [12] 20.3% | [13] 30.4% | [14] 50.6% | [15] 28.3% | [16] 30.3% | [17] 13.1% | [18] 18.8% | [19] 42% | [20] 30.9%

COc1cccc(-c2nc3sccn3c2-c2ccnc(NCCCNS(=O)(=O)c3cccc(Cl)c3)c2)c1
inactive: [1] 39% | [2] 33.8% | [3] 77.4% | [4] 65% | [5] 64.8% | [6] 48.8% | [7] 43.7% | [8] 35.8% | [9] 63.9% | [10] 39.8% | [11] 46.4% | [12] 22.2% | [13] 60% | [14] 71.9% | [15] 71.9% | [16] 52.2% | [17] 21.2% | [18] 86.2% | [19] 55.2% | [20] 30.8%

O=C1c2cc3c(cc2-c2c1c1ccc(F)cc1c(=O)n2C[C@H](O)[C@H](O)[C@H](O)CO)OCO3
active: [1] -49.4% | [2] -34.7% | [3] 8.49% | [4] -23.1% | [5] 1% | [6] -7.34% | [7] -24.6% | [8] -45.1% | [9] 0.283% | [10] -30.9% | [11] -1.68% | [12] 5.32% | [13] -48.9% | [14] -1.24% | [15] -57.2% | [16] 1.96% | [17] -23.6% | [18] -41.1% | [19] -43.4% | [20] -20.4%

Nc1n[nH]c2ccc([C@@H]3Nc4ccc5cn[nH]c5c4[C@H]4C5CCC(C5)[C@@H]34)cc12 (some centres undefined)
active: [5] 1.13% | [10] -9.43% | [15] -1.15% | [18] -19.6%
inactive: [1] 43.5% | [2] 37.9% | [3] 47.2% | [4] 48.3% | [6] 104% | [7] 27.1% | [8] 24.4% | [9] 38.4% | [11] 18.3% | [12] 10.8% | [13] 51.7% | [14] 50.8% | [16] 42% | [17] 13.2% | [19] 72.6% | [20] 10.7%

C=C(C)[C@@H]1CC[C@]2(C(=O)OC)CC[C@]3(C)[C@H](CC[C@@H]4[C@@]5(C)C/C(=C/c6cccc(I)c6)C(=O)C(C)(C)[C@@H]5CC[C@]43C)[C@@H]12
inactive: [1] 91.4% | [2] 94.2% | [3] 97.3% | [4] 88% | [5] 101% | [6] 100% | [7] 89% | [8] 101% | [9] 95.3% | [10] 125% | [11] 113% | [12] 96.9% | [13] 91.6% | [14] 98.4% | [15] 88.1% | [16] 95.1% | [17] 97.6% | [18] 91.7% | [19] 107% | [20] 103%

COc1ccc(/C=C\c2cc(OC)c(OC)c(OC)c2)cc1OC(=O)c1cccc(Cn2cc(CCOC(=O)[C@H](N)Cc3cn(C)c4ccccc34)nn2)c1
inactive: [1] 29.6% | [2] 19.8% | [3] 50.1% | [4] 44.3% | [6] 61.6% | [7] 18.9% | [8] 19.7% | [9] 15.7% | [13] 65.4% | [14] 42.8% | [15] 34.9% | [16] 23.1% | [17] 14.2% | [19] 68.2%
active: [5] 1.11% | [10] -54.5% | [11] -8.08% | [12] 4.84% | [18] -13.6% | [20] 9.47%
